Assay results as given in the supplement of paper PMC4166925.
± gives the standard deviation of the averaged measurements. Whole data set: some 33,000 sequences, median “E-score (dimensionless, -0.5 to 0.5)” near -0.046, cut for the highest 2% near 0.36. The sample as a whole holds a higher share of the highest values than the screen did.

test system: T1, SpTbr T-box DNA-binding domain (GST fusion); experiment: PBM E-score of 8-mer (E-score (dimensionless, -0.5 to 0.5)); Tbr is Tbrain of the sea star Patiria miniata (Pm) or the sea urchin Strongylocentrotus purpuratus (Sp); higher = stronger binding preference; settings: the construct has about 5 more residues each side
T1 sequence: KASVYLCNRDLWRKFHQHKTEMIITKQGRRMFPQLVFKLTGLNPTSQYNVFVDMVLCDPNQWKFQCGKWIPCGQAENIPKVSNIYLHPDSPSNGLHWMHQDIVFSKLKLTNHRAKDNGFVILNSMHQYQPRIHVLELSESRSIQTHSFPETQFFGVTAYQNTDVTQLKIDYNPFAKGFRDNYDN
Method: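 Universal protein-binding microarray (Agilent AMADID 016060, 60-bp probes with a 35-bp variable region) incubated with 200 nM GST-fused Strongylocentrotus purpuratus Tbr T-box DNA-binding domain (residues 362-554) in PBS pH 7.5. Scored for every ungapped 8-mer (given with its reverse complement) as E-score (range -0.5 to 0.5; >0.45 counts as bound) and Z-score of median probe intensity. Two replicate arrays (datasets 1 and 2).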
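Also: protein at 200 nM in PBS on universal double-stranded arrays.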

| Sequence | PBM E-score of 8-mer |
| --- | --- |
| GGGGGTGA | 0.289 ± 0.03 |
| AAGAGTAT | -0.163 ± 0.024 |
| ACTAGGTA | -0.0768 ± 0.014 |
| AGAGAGAG | 0.0384 ± 0.024 |
| AAGGCACA | -0.16 ± 0.04 |
| CCGGATCG | -0.114 ± 0.033 |
| AGACCCAC | 0.0705 ± 0.1 |
| AGGTGTAG | 0.3922 ± 0.0034 |
| CATTCGCG | 0.389 ± 0.0059 |
| CACACACA | 0.3384 ± 0.00066 |
| ACACCTGG | 0.44 ± 0.029 |
| AATGTGCG | 0.3287 ± 0.0028 |
| CGTGAGCA | 0.105 ± 0.039 |
| CATTTTCA | 0.0656 ± 0.088 |
| GACGGGCA | -0.2934 ± 0.0011 |
| TTATTGAA | -0.142 ± 0.024 |
| CAGTATTC | -0.193 ± 0.092 |
| GGTGCAAC | 0.176 ± 0.012 |
| CAGAGAGA | -0.036 ± 0.025 |
| ATCACCTG | 0.304 ± 0.022 |
| GAACCTTA | -0.0824 ± 0.12 |
| GGTGTTGA | 0.4631 ± 0.0038 |
| CATGACAC | 0.3587 ± 0.0021 |
| AAGTGCTA | 0.419 ± 0.014 |
| GACACCAA | 0.327 ± 0.024 |

| Sequence | PBM E-score of 8-mer |
| --- | --- |
| AGGCGCAT | -0.182 ± 0.024 |
| CCCCTAAG | -0.17 ± 0.067 |
| TAACCGAA | -0.212 ± 0.034 |
| TACACGAA | -0.0857 ± 0.046 |
| ATAGTGTG | 0.388 ± 0.026 |
| ACACCTTG | 0.4831 ± 0.0013 |
| ACACGTGA | 0.283 ± 0.011 |
| CAACCTGA | -0.0529 ± 0.059 |
| CCCCCCCC | -0.0653 ± 0.059 |
| AGTCGCAC | 0.387 ± 0.0041 |
| TAAGGTGA | 0.331 ± 0.021 |
| AGCCGTCG | 0.0127 ± 0.019 |
| TCAACAAA | -0.0651 ± 0.048 |
| CGCTACCA | 0.271 ± 0.0082 |
| ACTTGCTG | -0.0473 ± 0.073 |
| ACAGCTTC | 0.208 ± 0.017 |
| ACTCTTTG | 0.221 ± 0.066 |
| ACTGCCTA | -0.14 ± 0.028 |
| CCCACGCC | 0.163 ± 0.014 |
| ACACCTAT | 0.4592 ± 0.0012 |
| CCACCTGA | 0.148 ± 0.02 |
| GGCGACAA | 0.3676 ± 0.0007 |
| TGTCGACA | 0.384 ± 0.01 |
| GCTTAGGA | -0.107 ± 0.059 |
| CACACCAG | 0.386 ± 0.036 |

| Sequence | PBM E-score of 8-mer |
| --- | --- |
| AGGCGGTG | -0.0537 ± 0.076 |
| CCTGTGAA | 0.363 ± 0.011 |
| TGAGATAA | 0.0687 ± 0.09 |
| CGGCCCAG | -0.2798 ± 0.0014 |
| CCACGTGC | 0.114 ± 0.074 |
| AGGTGTGG | 0.486 ± 0.0081 |
| AGCGAGTC | 0.0305 ± 0.044 |
| ACTACTCC | -0.139 ± 0.024 |
| CAGGTCTA | -0.191 ± 0.055 |
| ATGTGTCG | 0.385 ± 0.011 |
| ACACCCGC | 0.3794 ± 0.0031 |
| GCAGGTAA | -0.0374 ± 0.063 |
| ATCCTGCC | -0.182 ± 0.054 |
| AAGCCCGG | -0.24 ± 0.028 |
| GCCAGGCC | -0.217 ± 0.036 |
| AGTGCGAT | 0.4291 ± 0.0025 |
| GTGAGAGA | 0.339 ± 0.0054 |
| AGAGGAGA | -0.116 ± 0.043 |
| AAGTTTGA | -0.0385 ± 0.021 |
| ACCGTTCC | -0.000825 ± 0.11 |
| CATGCGCG | 0.221 ± 0.023 |
| GTGTCACA | 0.436 ± 0.011 |
| AGGCGTTG | 0.355 ± 0.0053 |
| AACTGACT | -0.141 ± 0.043 |
| AACACCAC | 0.344 ± 0.015 |

| Sequence | PBM E-score of 8-mer |
| --- | --- |
| CAACACCC | 0.433 ± 0.012 |
| ATCGAGAC | 0.0132 ± 0.042 |
| GTGACAAA | 0.38303 ± 5.7e-05 |
| CATCGATA | -0.00022 ± 0.06 |
| GGCCACAA | 0.0675 ± 0.11 |
| AGTTGTTG | 0.245 ± 0.024 |
| GGCGTCAC | 0.373 ± 0.024 |
| AAGACGAT | -0.0524 ± 0.029 |
| TGGTGTAA | 0.292 ± 0.059 |
| ATTACGCG | 0.19 ± 0.028 |
| CAAGTAGA | -0.0961 ± 0.025 |
| AAGTGCGA | 0.483 ± 0.0069 |
| TGTGACAA | 0.412 ± 0.0055 |
| AATGTTAT | 0.0346 ± 0.014 |
| ATTGCACA | 0.121 ± 0.053 |
| GCGAACGA | 0.283 ± 0.035 |
| ATTCGCGC | 0.387 ± 0.012 |
| TAGACCCA | -0.101 ± 0.067 |
| GCCGACAC | 0.397 ± 0.0048 |
| AATGTCAT | -0.162 ± 0.031 |
| TACACTCA | 0.137 ± 0.013 |
| GGTGCCAA | 0.447 ± 0.0064 |
| AAGGGGCA | -0.297 ± 0.042 |
| CGTGAAAA | 0.329 ± 0.069 |
| ACAGGTTA | 0.257 ± 0.043 |

| Sequence | PBM E-score of 8-mer |
| --- | --- |
| AGAAGTGA | 0.289 ± 0.014 |
| ATGACACA | 0.327 ± 0.033 |
| GGCCACTA | -0.0216 ± 0.031 |
| AAACCTTG | -0.17 ± 0.045 |
| CGGTGGAA | -0.0405 ± 0.033 |
| GTACTTGA | 0.0232 ± 0.044 |
| CCTGTGCG | 0.125 ± 0.025 |
| GGATGACC | 0.103 ± 0.0083 |
| ACGCGCCA | 0.201 ± 0.019 |
| GTGTGACA | 0.457 ± 0.0047 |
| ACCGACAA | -0.0797 ± 0.034 |
| TGAAACCA | -0.0205 ± 0.016 |
| GCCCACTA | -0.0422 ± 0.07 |
| ATTCACAA | 0.299 ± 0.061 |
| GGCTCTCA | 0.0783 ± 0.047 |
| ACCTCACG | 0.239 ± 0.005 |
| AGGCTAAT | -0.255 ± 0.1 |
| GAGCTTCC | -0.129 ± 0.05 |
| CCGGACGA | -0.223 ± 0.017 |
| ATTCAAAT | -0.0886 ± 0.04 |
| GACTCTCA | 0.0161 ± 0.056 |
| GGAGCGCC | 0.0178 ± 0.0015 |
| GCTCATAC | -0.0299 ± 0.01 |
| GCCGTGAC | 0.199 ± 0.011 |
| TACACCGA | 0.118 ± 0.1 |

| Sequence | PBM E-score of 8-mer |
| --- | --- |
| AGTATCGC | 0.185 ± 0.0083 |
| ATAACCAC | -0.138 ± 0.015 |
| GCGCCACA | 0.223 ± 0.014 |
| TAAGGTAA | -0.107 ± 0.0024 |
| GGTGAGGA | 0.384 ± 0.0073 |
| GCGTGTTA | 0.302 ± 0.018 |
| ACACCACA | 0.364 ± 0.017 |
| ACTCTTAG | -0.106 ± 0.0089 |
| CTTTTTCC | -0.132 ± 0.081 |
| CAGGTCAA | -0.18 ± 0.073 |
| GAACTTGA | -0.0691 ± 0.0032 |
| AATGACAC | 0.3799 ± 0.0026 |
| ACGAGGTC | -0.114 ± 0.018 |
| GATCAATA | 0.0446 ± 0.036 |
| GATATAGC | 0.118 ± 0.023 |
| ACAAGTGG | 0.355 ± 0.012 |
| AAAGGTGA | 0.316 ± 0.0022 |
| ACACTTAT | 0.402 ± 0.0068 |
| AAACCACT | -0.258 ± 0.016 |
| GATGACAA | 0.278 ± 0.026 |
| ATCGCTCG | -0.0361 ± 0.046 |
| ACACACGA | -0.00198 ± 0.078 |
| AACCACCC | -0.022 ± 0.044 |
| CTCCACAG | -0.0194 ± 0.034 |
| CACCTTGC | 0.389 ± 0.013 |

| Sequence | PBM E-score of 8-mer |
| --- | --- |
| AGCTAACT | -0.27 ± 0.067 |
| CTTCGCGC | 0.407 ± 0.032 |
| ACCTGTGC | 0.151 ± 0.018 |
| GCCACTTA | 0.244 ± 0.011 |
| ATGACACC | 0.4599 ± 0.0031 |
| GGTGCGGA | 0.404 ± 0.023 |
| AGTAGCCC | -0.239 ± 0.026 |
| TGCATCAA | -0.0456 ± 0.044 |
| GACTGTCA | 0.144 ± 0.037 |
| CTCGTCAC | 0.389 ± 0.024 |
| AAGAGAGA | -0.141 ± 0.03 |
| CCTAACAG | 0.0988 ± 0.11 |
| CTCGCGAG | 0.284 ± 0.03 |
| AGCTGTGA | 0.393 ± 0.0083 |
| ATAGGTGA | 0.284 ± 0.032 |
| ATGGACAA | 0.101 ± 0.003 |
| CCCACACG | 0.15 ± 0.1 |
| ATTAAGAC | -0.0771 ± 0.015 |
| ATCGTCAA | 0.158 ± 0.0046 |
| GCTGTGGA | 0.151 ± 0.058 |
| ATAGATCG | 0.0137 ± 0.011 |
| AACCTCAA | -0.158 ± 0.018 |
